Molecules are shown by their SMILES. Values joined by “and” are separate entries in the source; they are usually repeats but may differ in a detail not shown here. Identical values can stand only once. In all, about 300,000 compounds went through this assay and about 37,000 (12%) were called active. No stated cut-off is given here; in the data, active means max response mostly above about 13% (no sharp cut-off); inactive means mostly below about 14%. The sample as a whole holds a higher share of actives than the screen did.

A short description of the experiment: Cycloheximide Counterscreen for Small Molecule Inhibitors of Shiga Toxin. Further: read at 38.3 µM for the half of the compounds with a filed dose; 0% is about no effect. To be noted: cell reporter, cycloheximide protein synthesis inhibition counterscreen; active compounds read high. On the technique in general: A counterscreen serves to expose hits that act by an unwanted route or on another target.
As to `COc1ccc(N2CCN(C(=O)[C@@H](NC(=O)c3cc(OC)cc(OC)c3)C(C)C)CC2)cc1`, the max response is -0.698% (inactive).
Next, `Cc1ccc(S(=O)(=O)N2CCN(C(=O)COC(=O)c3c(C)noc3C)CC2)c(C)c1`: -2.98% (inactive).
For `N#Cc1nc(COc2ccc(-c3ccccc3)cc2)oc1NCc1cccnc1`, the max response was 9.29% (inactive).
For the compound `O=C(NCc1ccco1)C(=O)c1cn(CC(=O)N2CCCCCC2)c2ccccc12`, the max response was 2.39% (inactive).
Regarding `Brc1ccc(Nc2c3c(nc4ncnn24)CCC3)cc1`, the max response is -7.39% (inactive).
Next, `CC(=O)Nc1cccc(C(=O)Nc2nc(C)cs2)c1`: 27.2% (active); `CCn1c(SCC(=O)Nc2ccc3c(c2)OCCO3)nnc1-c1ccncc1`: 2.74% (inactive); `COc1cc(-c2nn3c(-c4cccc(C)c4)nnc3s2)cc(OC)c1OC`: -2.72% (inactive).
`COc1ccc(-c2c(-c3ccc(OC)cc3O)nc(C)nc2C(F)(F)F)cc1`: the max response was -2.37% (inactive).
Regarding `Cc1ccc(-c2nc3ccccc3[nH]c2=O)cc1`, the max response is 24.9% (active).
Take `O=[N+]([O-])c1ccc(N2CCN(c3ccc(F)cc3)CC2)cn1`: the max response was -1.96% (inactive).
On to `O=C1CCN(Cc2ccccc2)CCN1[C@H](CSc1ccccc1)c1ccccc1`, for which the max response was -1.82% (inactive).
For `O=C(NC1CC1)c1cccc(Br)c1`, the max response was -2.43% (inactive).
Next, `CCOCCn1c(-c2ccccc2)nc2ccccc21`: -1.28% (inactive); `O=C(C[n+]1ccccc1)N/N=C/c1ccc(O)cc1`: -3.62% (inactive); `OCCNc1nc(Nc2ccc(Cl)c(Cl)c2)nc2ccccc12`: 10.5% (active).
Take `Cc1nc(Cl)cc(N/N=C/c2ccccc2)n1`: the max response was 9.02% (active).
As to `CC(C)(C)NS(=O)(=O)c1ccc(NC(=O)NC2CCCCC2)cc1`, the max response was 9% (inactive).
Next, `CN(C(=O)c1ccno1)c1nnc(-c2cccnc2)s1`: 7.05% (inactive); `CN(C)S(=O)(=O)c1ccc(N2CCCC2)c(C(=O)Nc2cccc(F)c2)c1`: -3.38% (inactive).
In the case of `Cc1[nH]c2ccccc2c1/C=N\NC(=O)Cn1nnc(-c2ccccc2)n1`, the max response is -0.477% (inactive).
With `CS(=O)(=O)N1CCN=C1SCc1ccc(F)cc1`, the max response was -2.32% (inactive).
For `COc1ccc(CN2CC(C(=O)NC3CCCCC3)CC2=O)cc1` (configuration not stated), the max response was -2% (inactive).
As to `CN(c1ccc(O)cc1)c1nc(-c2cccnc2)cs1`, the max response is 56.1% (active).
Consider `COc1cccc(/C=N\NC(=O)C2=NNC(=O)C2C)c1O` (configuration not stated), for which the max response was 32.5% (active).
Take `Cc1ccc2sc(N(CCN(C)C)C(=O)/C=C/c3cccs3)nc2c1C`: the max response is -8.25% (inactive).
In the case of `O=C(/C=C/c1ccc([N+](=O)[O-])cc1)NCCSCc1ccco1`, the max response was 9.78% (inactive).
Regarding `CCOC(=O)C1CCN(C(=O)COc2cc(C)c(Br)c(C)c2)CC1`, the max response is -0.76% (inactive).
As for `O=C(COC(=O)c1ccc(NS(=O)(=O)c2cccs2)cc1O)Nc1ccc(F)cc1`, the max response was 0.935% (inactive).
Turning to `O=C1/C(=C/c2cccs2)SC(=S)N1C1CCS(=O)(=O)C1` (configuration not stated), the max response is -0.776% (inactive).
Take `CC(=O)C1=C(C)NC(=O)NC1c1ccc2c(c1)OCO2` (configuration not stated): the max response was 0.903% (inactive).
Under `CCc1[nH]nc(C(=O)N2CCCC(CO)(Cc3ccc(F)cc3F)C2)c1C` (configuration not stated) stands -3.79% (inactive); under `O=C(Nc1ccccc1N1CCN(C(=O)c2ccccc2)CC1)c1ccc2c(c1)OCO2`, -1.45% (inactive).
As for `Cc1ccc(/C=N/NC(=S)Nc2cccc(S(=O)(=O)N(C)C)c2)o1`, the max response was 11.3% (inactive).
As for `COC(=O)/C=C/C(=O)NCc1ccco1`, the max response is -1.68% (inactive).
`CS(=O)(=O)Nc1cccc(C2=NN(C(=O)c3cccc(F)c3)C(c3cccs3)C2)c1` (configuration not stated): the max response was -2.01% (inactive).
Under `O=C(NC(=S)Nc1ccccc1C(=O)O)c1ccc(-c2ccc(Br)cc2)o1` stands 45.5% (active); under `Cc1c(C(=O)NCCN(C)C)oc2ccc(S(=O)(=O)N3CCCC3)cc12`, 2.66% (inactive); under `COc1ccc(C2NC(=S)NC3=C2CCc2ccccc23)cc1OC` (configuration not stated), 6.79% (inactive).
For the compound `O=C(CCCOc1ccccc1)NCc1ccco1`, the max response is 8.48% (inactive).
`CN(CC1CCCO1)S(=O)(=O)c1ccc(C(=O)Nc2ccc(F)cc2)cc1` (configuration not stated): the max response is 3.84% (inactive).
Consider `COc1ccc(CCNC2=CC(=O)CC(C)(C)C2)cc1`, for which the max response is 17% (inactive).
As to `CSc1nnc(-c2ccc(C(F)(F)F)cn2)o1`, the max response was 15.3% (active).
As for `CNC(=O)c1[nH]cnc1C(=O)N[C@@H](CC(C)C)C(=O)OCc1ccccc1`, the max response is 0.929% (inactive).
For `CCOC(=O)c1c(NC(=O)CNC2CCCc3ccccc32)sc(C(N)=O)c1C` (configuration not stated), the max response was 9.96% (inactive).
Under `CCOC(=O)c1[nH]c2c(c1-c1ccccc1)C(=O)CC(c1ccc(Cl)cc1)C2` (configuration not stated) stands 5.07% (inactive); under `Cc1ccc(N2CCN(c3ccc(C)cc3)C2c2ccccn2)cc1`, 21.8% (active); under `Cc1ccc(C(=O)N/C(=C\c2cn(C)c3ccccc23)C(=O)N2CCN(C)CC2)cc1`, 1.99% (inactive).
Consider `COC(=O)c1ccc(/C=N/NC(=O)C(=O)N2CCCCCC2)cc1`, for which the max response was -2.86% (inactive).
Consider `CN(C(=O)c1ccccn1)c1nnc(-c2ccccn2)s1`, for which the max response was 68.8% (active).
Turning to `O=C(O)CCC(=O)Nc1ccc(OCC2CCCO2)cc1` (configuration not stated), the max response is -3.29% (inactive).
As to `CC1Cc2ccccc2N1C(=O)CSc1nc2ccccc2o1` (configuration not stated), the max response is 42.4% (active).
`COc1ccc(C)cc1NC(=S)N1CCOCC1`: the max response was -2.32% (inactive).
As to `O=C1CC(c2cccc(Cl)c2)CC(O)=C1C=Nc1ccccc1` (configuration not stated), the max response was -1.34% (inactive).
For the compound `CC(C)C[C@H](NC(=O)N1CC(=O)Nc2ccccc21)C(=O)N[C@H](Cc1ccccc1)C(=O)O`, the max response was -1.39% (inactive).
With `Cc1cccc(N(C(=O)c2csnn2)C(C(=O)NCc2ccccc2)c2ccncc2)c1` (configuration not stated), the max response was -3.2% (inactive).
Under `COc1ccc(CCNC(=O)C2CCCN(S(=O)(=O)c3ccc(OC)cc3)C2)cc1` (configuration not stated) stands -5.86% (inactive); under `Cc1nc(-c2ccc(Cl)cc2)sc1C(=O)NN`, 0.842% (inactive).
As to `CCC(C)(C)C1CCC(=NNC(=O)c2ccc(Br)o2)CC1` (configuration not stated), the max response was 44.3% (active).
As for `CCc1nonc1NC(=O)c1oc2ccc(Cl)cc2c1C`, the max response was -1.57% (inactive).
Turning to `O=C1COc2ccc(NC(=O)N3CCN(c4ccc(F)cc4)CC3)cc2N1`, the max response is -3.27% (inactive).
Take `COc1ccc(N(C(=O)c2snc(C(N)=O)c2N)C(C(=O)NC2CCCC2)c2ccc(C)o2)c(OC)c1` (configuration not stated): the max response is -6.04% (inactive).
For the compound `CCOC(=O)Cn1c(O)c(N=NC(=O)CNC(=O)Cc2ccccc2)c2ccccc21`, the max response was 5.93% (inactive).
Turning to `Cc1cccc(NC(=O)CN2CCCN(S(=O)(=O)c3ccc(Br)s3)CC2)c1`, the max response is 19.9% (inactive).
For `COCCc1nn2c(=O)cc(COC(=O)c3cc(OC)c(OC)c(OC)c3)nc2s1`, the max response was 3.56% (inactive).
For the compound `Cc1nn(-c2ccccc2)c(C)c1NC(=O)CCl`, the max response was 17.3% (inactive).
Under `Cc1ccc(NC2CCCN(C(=O)CCC3(C)CC3)C2)cc1C` (configuration not stated) stands 10.8% (inactive); under `CN1CCN(C(=O)C(=O)c2cn(CC(=O)N3CCCC3)c3ccccc23)CC1`, -2.55% (inactive).
In the case of `CC1CN(C(=O)CN2C(=O)NC(C)(c3ccccc3)C2=O)CC(C)O1` (configuration not stated), the max response is -0.354% (inactive).
As for `O=C(CCS(=O)(=O)Cc1ccccc1)Nc1ccc2c(c1)OCCO2`, the max response is -1.91% (inactive).
With `CC1(C)C2CC=C(/C=N/NC(=O)c3ccc(Cl)cc3)C1C2` (configuration not stated), the max response was 10.5% (inactive).
With `COc1cccc(N(CC(=O)N2CCc3ccccc3C2)S(C)(=O)=O)c1`, the max response is -1.63% (inactive).
Take `Cc1ccc(NC(=O)NCC(c2cccnc2)N2CCOCC2)cc1` (configuration not stated): the max response was -4.08% (inactive).
Next, `O=C(c1[nH]ncc1-c1ccc(Cl)cc1)C1CO1` (configuration not stated): 16.3% (inactive); `Cc1coc2c1c(C)cc1oc(=O)c(CC(=O)NCC(=O)N[C@H](C(=O)O)C(C)C)c(C)c12`: -5.82% (inactive); `CSCCNC(=O)c1ccc2nc(Cc3ccccc3F)oc2c1`: 54.4% (active).
On to `CCOc1cc(C)ccc1OCc1nnc(SCC(=O)Nc2cccc(C(=O)O)c2)n1-c1ccccc1`, for which the max response was 3.69% (inactive).
In the case of `CN1CCN(c2ccc(NC(=O)c3ccccc3)cc2)CC1`, the max response was 30.4% (active).
Take `COCC1CCN(C(=O)C2CCC(=O)N(Cc3cccc(C(F)(F)F)c3)C2)CC1` (configuration not stated): the max response is 29.7% (active).
As for `CCOC(=O)C1CCN(C(=O)CN2C(=O)c3cccnc3Oc3ccc(C)cc32)CC1`, the max response is -3.81% (inactive).
As to `COc1ccc(C2Nc3ccccc3C(=O)N2Cc2ccccc2)cc1Cn1nnc2ccccc21` (configuration not stated), the max response is -1.8% (inactive).
`COC(=O)Cc1csc(/N=C/c2c(O)n(-c3cccc(C(F)(F)F)c3)c(=O)c3ccccc23)n1`: the max response was -0.585% (inactive).
On to `C/C(=N\NC(=O)NC1CCCCC1)c1ccc(OC(F)F)cc1OC(F)F`, for which the max response is 9.08% (inactive).
Next, `CCN(CC)C(=O)CC(c1ccc2c(c1)OCO2)c1c(OC)cc(OC)c2c(-c3ccccc3)cc(=O)oc12` (configuration not stated): 7.27% (inactive) and 12.1% (inactive); `Fc1ccc(Cn2nnnc2C(c2cccs2)N2CCCCCC2)cc1` (configuration not stated): 0.541% (inactive).
For the compound `CCOc1ccc(S(=O)(=O)N2CCC(C(=O)NCc3ccccn3)CC2)cc1Cl`, the max response was -1.51% (inactive).
Consider `CN1OC(COC(=O)c2ccc(Cl)cc2)CC1c1ccccc1` (configuration not stated), for which the max response is 66.4% (active).
Consider `CCOc1ccc(N(C)Cc2cc(=O)oc3ccc(OC)cc23)cc1`, for which the max response is -1.56% (inactive).
As to `CCOC(=O)C1CCN(S(=O)(=O)c2ccc3c(c2)N(C)C(=O)CC(=O)N3C)CC1`, the max response was -2.95% (inactive).
`CCOc1ccc(CNC(=O)CCC(=O)N2CCSc3ccccc32)cc1`: the max response was 3.9% (inactive).
Regarding `COc1cc(-c2noc(C3CCCN(S(=O)(=O)c4cccc(Cl)c4)C3)n2)cc(OC)c1OC` (configuration not stated), the max response was -4.41% (inactive).
On to `COc1ccc(C)cc1Nc1n[n+](-c2ccccc2)c(-c2cccc(Cl)c2Cl)s1`, for which the max response was -1.46% (inactive).

The record behind these values is PubChem BioAssay AID2314 (National Center for Advancing Translational Sciences (NCATS), 2010).
